TrxR1 substrate = substrates of rat thioredoxin reductase 1; O89049; purified TrxR1 substrate turnover, NADPH consumption readout; Potency, µM (top dose mostly 114 µM); 390,000 compounds, 0.01% hits; AID 588456; note: nearly all actives have a fitted effect of over 50% in size
Target sequence (O89049 whole entry, looked up): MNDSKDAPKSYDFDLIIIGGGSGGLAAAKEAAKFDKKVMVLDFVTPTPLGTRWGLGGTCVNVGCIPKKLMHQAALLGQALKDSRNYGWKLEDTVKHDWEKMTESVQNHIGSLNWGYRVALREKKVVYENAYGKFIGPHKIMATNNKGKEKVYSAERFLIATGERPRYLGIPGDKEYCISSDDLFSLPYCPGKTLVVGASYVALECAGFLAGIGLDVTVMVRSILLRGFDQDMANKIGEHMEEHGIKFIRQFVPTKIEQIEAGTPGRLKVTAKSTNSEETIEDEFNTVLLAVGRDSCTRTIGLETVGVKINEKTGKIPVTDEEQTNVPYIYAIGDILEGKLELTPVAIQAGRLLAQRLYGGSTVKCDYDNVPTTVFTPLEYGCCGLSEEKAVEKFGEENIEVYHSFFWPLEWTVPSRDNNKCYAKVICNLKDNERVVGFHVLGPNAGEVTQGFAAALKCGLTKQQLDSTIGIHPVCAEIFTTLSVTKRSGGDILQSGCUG
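Rat TrxR1, dispensed at 90 nM, was prereduced with 400 uM NADPH (final) for 5 min at ~22 deg C, then incubated with compound 15 min before 400 uM selenite. A first-read NADPH fluorescence drop versus no-compound background flagged substrates.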
A-T KAP1 phos = potential ataxia-telangiectasia treatment; F2112 A-T fibroblasts, KAP-1 phosphorylation AlphaLISA; neocarzinostatin DNA damage 30 min before lysis; AID 485349; Potency, µM (top dose mostly 57.5 µM), usual class: activators; 320,000 compounds, 0.19% hits; note: nearly all actives have a fitted effect of over 45% in size
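hTERT-immortalized A-T patient fibroblasts (F2112), 500 cells/well in OPTI-MEM, 1% FBS, got compounds for 60 min, then NCS for 30 min at 37C. Lysates were then assayed for phospho-KAP-1 by AlphaLISA (anti-pKAP1 donor, anti-KAP1 acceptor beads), 6 hr at 25C.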
rTrxR1 inhibitor = blocks rat thioredoxin reductase 1; recombinant rTrxR1, NADPH fluorescence consumption, selenite substrate; 390,000 compounds, 1% hits; Potency, µM (doses to about 114 µM), most hits filed as inhibitors; note: nearly all actives have a fitted effect of over 65% in size
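Rat TrxR1 (90 nM in the dispensed reagent) was pre-reduced with 400 uM NADPH for 5 min at room temperature, then incubated with compound for 15 min. After 400 uM selenite was added, NADPH fluorescence (Ex 340/Em 450 nm) was followed for 8 min.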
pAkt inh = Akt phosphorylation inhibition | activity change, % for hits at 50 µM | 360,000 compounds, 0.32% hits | Neuro2A IGF-stimulated pAkt S473 HTRF, 20 min; active compounds read low | AID 651550; in the data active = activity change below about -80%; inconclusive = mostly about -51% to -80%
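Neuro2A cells (4,500/well, DMEM with 0.5% FBS) were treated with compound at a single 50 µM final concentration, stimulated with 6 nM IGF for 20 min at 37 °C, and lysed. Phospho-Akt Ser473 was read by HTRF as 665/615 ratio ×10^4.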
N370S GC mod = N370S glucocerebrosidase modulation, Gaucher chaperone candidate | P04062 | N370S GC spleen homogenate, 4MU-glucoside fluorescence | Potency, µM (titrated, usually from 59.4 µM), hits mostly inhibitors | 330,000 compounds, 0.092% hits | AID 2101
Pin1 inhibitor = inhibitors of human Pin1. Q13526. Pin1 FP peptide displacement, HiFluor488, 10 min. Potency, µM (doses to about 115 µM), usual class: inhibitors. 390,000 compounds, 0.009% hits. AID 504891; active = well fitted inhibition curve with a large enough effect in the polarisation, with a control signal flat, not every such curve was filed as active; inconclusive = small, poorly fitted or top-dose-only effect, or effect the other way, or a change in a side signal; inactive = no such curve, though single readings can be large or run the other way; the % refers to the polarisation
Target sequence (Q13526 whole entry, looked up): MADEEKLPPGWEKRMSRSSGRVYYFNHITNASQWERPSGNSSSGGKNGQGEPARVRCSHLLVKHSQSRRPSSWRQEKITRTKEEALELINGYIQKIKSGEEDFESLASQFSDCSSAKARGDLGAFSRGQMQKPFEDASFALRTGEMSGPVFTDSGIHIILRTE
Hits are given with their value; . = inactive; ? = inconclusive; / = not tested or not shown; [ ] = another dose, or the depositor's remark. The list is not random: actives were taken first. Their share in the collection is about 1.4%. Unless noted, calls come from the whole dose curve; as a rule, active = well fitted curve in the direction sought with a large enough effect; inconclusive = small, poorly fitted or top-dose-only effect, or another doubt; inactive = no such curve, though single readings can be large; an effect the other way counts as inactive or inconclusive.

SMILES | TrxR1 substrate | A-T KAP1 phos | rTrxR1 inhibitor | pAkt inh | N370S GC mod | Pin1 inhibitor
O=[N+]([O-])c1c(Nc2cccc(O)c2)cc(Cl)c2nonc12 | . | . | 0.89µM | . | . | .
CN1CCN(C(=O)/C=C/c2ccc([N+](=O)[O-])o2)CC1 | .[2.29 µM] | . | ? | . | . | .
C=CCn1c(SCC#N)nc2cc(Cl)ccc2c1=O | . | / | . | / | / | .
Cc1ccc(S(=O)(=O)c2nc(-c3ccccc3Br)oc2N(C)C)cc1 | . | / | 6.3µM | . | / | .
CCOc1cc(/C=C2\C(=O)ON=C2c2ccccc2)cc(Br)c1O | . | . | 14.1µM | . | . | .
CCCOc1ccc(N2C(=O)CC(SCCN)C2=O)cc1 (stereo not given) | . | . | 79µM | . | . | .
CCCCn1c(CNC(=O)C23CC4CC(CC(C4)C2)C3)nnc1SCC(=O)Nc1ccccc1 | . | / | . | / | / | .
CC(Oc1ccc(Cl)cc1Cl)C(=O)Nc1cccnc1 (stereo not given) | . | / | . | -112% | . | .
N#Cc1ccc(C(=O)NCC(=O)OC(C(=O)Nc2cc(C(F)(F)F)ccc2Cl)c2ccccc2)cc1 (stereo not given) | / | / | / | / | / | .
COc1ccccc1NC(=S)NC12CN3CN(CN(C3)C1)C2 | . | . | . | . | . | .
COc1ccc(C2=NO[C@@H]3C(=O)N(c4ccc(C)cc4C)C(=O)[C@H]23)cc1OC | . | . | 22µM | . | . | .
Cn1c(SCC(=O)N2CCCC2)nc2ccccc21 | . | . | . | . | . | .
Cn1c(=O)c2c(-c3ccccc3Cl)n(-c3cc(Cl)ccc3O)cc2n(C)c1=O | . | / | . | / | / | .
COC(=O)c1[nH]c2ccc(C)cc2c1NS(=O)(=O)c1ccc(F)c(C)c1 | . | . | . | . | . | .
CCOc1cccc(C(=O)NC(=S)Nc2cccc(C)c2)c1 | . | . | 5µM | . | . | .
Cn1c(=O)c2c(O)c(Cc3ccccc3)c(=O)[nH]c2n(C)c1=O | . | . | . | . | . | .
NS(=O)(=O)c1cccc(NC(=S)NC(=O)C23CC4CC(CC(C4)C2)C3)c1 | . | . | 40µM | . | . | .
CC1CCN(C(=O)Nc2ccc3nc(-c4ccco4)c(-c4ccco4)nc3c2)CC1 | . | / | 4µM | / | / | /
CCCCc1cc(=O)oc2cc(OCC(=O)NCCN3CCOCC3)c(Cl)cc12 | . | . | . | . | . | .
CC(=O)Oc1oc(-c2ccccc2)nc1/C=N/c1ccccn1 | . | . | 7.1µM | . | . | .
COc1ccc(CCNC(=O)CCn2cccc2)cc1OC | . | . | . | -101.3% | . | .
CC(=O)Nc1ccc(S(=O)(=O)N2CCN(C(=O)C3COc4ccccc4O3)CC2)cc1 (stereo not given) | . | . | . | . | . | .
O=C(Cc1cc(=O)[nH][nH]1)N/N=C/c1c(Cl)cccc1Cl | . | . | 44.7µM | . | . | ?
COc1cccc(CNCCc2c[nH]c3ccccc23)c1OCc1ccc(F)cc1 | . | . | . | . | . | .
COc1ccc(C(=O)NC(=S)Nc2cccnc2)cc1[N+](=O)[O-] | . | . | 10µM | . | . | .
SMILES | TrxR1 substrate | A-T KAP1 phos | rTrxR1 inhibitor | pAkt inh | N370S GC mod | Pin1 inhibitor
Cc1cc(NS(=O)(=O)c2ccc(NC(=O)c3ccco3)cc2)nc(C)n1 | . | / | . | . | . | .
Cc1ccc(N2C(=O)C3C4C=CC(CNC(=S)N5CCN(c6ccccc6)CC5)(O4)C3C2=O)cc1 (stereo not given) | . | . | 20µM | . | . | .
CCN(CC)c1ccc2cc(S(=O)(=O)c3ccc(Cl)cc3)c(=O)oc2c1 | . | 25µM | . | . | . | ?
CC(C)(C)n1ncc2c(=O)n(Cc3ccc(C(F)(F)F)cc3)cnc21 | . | / | . | / | / | /
CC1(C)S[C@@H]2[C@H](NC(=O)COc3ccccc3)C(=O)N2[C@@H]1C(=O)OCc1cccc2cccnc12 | . | / | . | / | / | /
Cc1ccc(-c2nc3c(c(=O)[nH]c(=O)n3Cc3ccccc3)n2C)o1 | . | . | 32µM | . | . | ?
O=C1S/C(=C\c2ccc(N3CCOCC3)o2)C(=O)N1Cc1ccc(F)cc1 | . | . | 2.51µM | . | . | ?
COc1cc(F)c(S(=O)(=O)N2CCN(S(=O)(=O)c3ccc(N)cc3)CC2)c(F)c1 | / | / | / | / | / | .
Fc1ccc(/C=N/NC(=S)Nc2ccc(Cl)cc2Cl)cc1 | . | 7.08µM | . | . | . | .
O=C(Nc1ccc2nc(-c3ccco3)c(-c3ccco3)nc2c1)N1CCCC1 | . | / | ? | / | / | ?
CCOC(=O)/C=C/C(=O)OCC(=O)Nc1ccc(OC)c(Cl)c1 | . | . | 15.8µM | . | . | .
O=[N+]([O-])c1ccc(/C=N/NS(=O)(=O)c2ccc(Cl)cc2)o1 | . | . | 14.1µM | . | . | .
CC(Oc1ccccc1)C(=O)N[C@@H]1C(=O)N2C(C(=O)O)C(C)(C)S[C@H]12 (stereo not given in full) | . | / | . | / | / | /
CC(C)(C)c1ccc(NC(=O)CSc2nnc3scc(-c4ccccc4)n23)cc1 | . | / | . | / | / | .
c1cncc(-c2nnc3n2N=C(c2cccs2)CS3)c1 | . | . | . | -114% | . | .
COc1cc(/C=C2\N=C(C)OC2=O)cc(Cl)c1OC(C)=O | . | . | 40µM | . | . | .
O=C(COc1ccccc1C(=O)Nc1ccccc1)Nc1ccccc1-c1ccccc1 | . | / | . | / | / | /
O=C(CCC(=O)OCCCC(F)(F)C(F)(F)F)NC1CCCCC1 | . | . | . | . | . | .
Cc1nc([N+](=O)[O-])c(Sc2nc3ccccc3n2C)n1Cc1ccccc1 | . | . | 6.3µM | . | . | .
Cc1cccc2cc3c(nc12)SC(=NCC1CCCO1)N(Cc1ccco1)C3 (stereo not given) | . | . | 3.5µM | . | . | ?
CCCCOc1ccc(S(=O)(=O)Nc2ccc(NC(C)=O)cc2)cc1 | . | . | . | . | . | .
COc1cccc(CNC(=O)CCC(=O)N2CC(C)Sc3ccccc32)c1 (stereo not given) | . | / | . | / | / | .
Cc1ccc2oc(-c3ccc(C)c(NC(=O)/C=C/c4ccco4)c3)nc2c1 | . | / | 32µM | / | / | .
CCN(CC)c1ccc(/C=C/c2ccncc2)cc1 | . | / | ? | / | / | /
C1=C(c2ccccc2)CCN(c2nc3ccccc3n3cnnc23)C1 | . | . | 3.98µM | . | . | .
C1=Cc2ccccc2/C1=C/c1ccc2c(c1)OCO2 | . | / | . | / | / | /
O=C(Cc1ccccc1)Nc1sc2c(c1C(=O)Nc1ccc(Br)cc1)CCCC2 | . | / | . | / | / | .
CCOC(=O)c1cccc(NC(=O)CCS(=O)(=O)c2ccc(Br)s2)c1 | . | . | . | . | .[12.8 µM] | .
CCN(CC)c1nc(NC2CCN(C)CC2)c2cc(OC)c(OC)cc2n1 | . | / | . | / | / | /
CC1CC(C)(C)Nc2ccc(OC(=O)c3ccco3)cc21 (stereo not given) | . | . | . | / | . | .

From PubChem BioAssay
